By AC50 is commonly meant the midpoint of the concentration-response curve, whichever way the signal moves.

The values that follow come from PubChem BioAssay (EPA / NIEHS).

The target of test [1] is PGR (gene 5241) (UniProt P06401). The experiment in a line: TOX21_PR_BLA_Followup_Agonist_ratio: Tox21 HEK293 Progesterone Receptor (PR) Agonism Beta-lactamase Follow-Up Assay, Ratio (AID 2283933). The essentials:
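PR-UAS-bla HEK293T cells in medium with 2% charcoal-stripped FBS were dosed after 6 h plating and incubated 16 h at 37C. LiveBLAzer FRET substrate was added for 2 h at room temperature. Cleaved/uncleaved substrate ratio fitted against DMSO; CellTiter-Glo viability run in the same wells.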

For test [2] the target is unchanged. The experiment in a line: TOX21_PR_BLA_Followup_Antagonist_ratio: Tox21 HEK293 Progesterone Receptor (PR) Antagonism Beta-lactamase Follow-Up Assay, Ratio (AID 2283934). The essentials:
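PR-UAS-bla HEK293T cells, 3,000/well in 2% charcoal-stripped FBS, given compound plus 1nM R5020 agonist for 16 hr at 37C. Beta-lactamase FRET substrate 2 hours, ratio cleaved/uncleaved fluorescence; viability by CellTiter-Glo in same wells.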

Test [3] has the same target. The experiment in a line: TOX21_PR_LUC_Followup_Agonist: Tox21 HEK293 Progesterone Receptor (PR) Agonism Luciferase Follow-Up Assay (AID 2283937; active means hit-call score of the fitted dose curve at least 0.9, where 1 is the maximum; inactive means score below 0.9). The method, boiled down: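 HEK293-PR-A-luc cells, conditioned 5 days in 10% charcoal-stripped FBS medium, seeded 3,000/well for 5 h, then compound-treated 16 h at 37C. ONE-Glo luminescence read after 30 min at room temperature; gain of signal versus DMSO.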

Test [4] in a line: TOX21_PR_LUC_Followup_Agonist_viability: Viability Assessment in the Tox21 HEK293 Progesterone Receptor (PR) Agonism Luciferase Follow-Up Assay (AID 2283941).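 Further: loss of signal means cytotoxicity so actives lower viability.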 The essentials:
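HEK293-PR-A-luc cells, kept in 10% charcoal-stripped FBS medium, were treated with compounds for 16 h at 37C. Viability read as cellular ATP by luciferase-coupled luminescence; loss of signal indicates cytotoxicity.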

Test [5] is described as follows: TOX21_TRB_BLA_Antagonist_Followup_viability: Viability Assessment in the Tox21 Thyroid Hormone Receptor beta Antagonism Beta-lactamase (BLA) Follow-Up Assay (AID 2283961). The essentials: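 HEK293T cells with GAL4-human TRβ LBD and UAS-bla reporter, 3,000 cells/well in 2% charcoal-stripped FBS medium; 11-point concentrations in triplicate, 18 h at 37C. Viability from ATP by CellTiter-Glo luminescence, 30 min RT, same plates.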

Test [6] has as its target Retinoic acid receptor RXR-alpha (Homo sapiens) (UniProt P19793). The experiment in a line: TOX21_TR_RXR_BLA_Antagonist_Followup_ratio: Tox21 Thyroid Hormone Receptor beta Retinoid X Receptor alpha (RXRa) Antagonism Beta-lactamase (BLA) Follow-Up Assay, Ratio (AID 2283972). The essentials: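 RXRa-UAS-bla HEK293T cells, 2,500/well in phenol red-free DMEM with 2% charcoal-stripped FBS, 5 h attachment, then compounds (11 concentrations, triplicate) for 16 h at 37C; FRET-B/GCCF4-AM substrate 2 h RT; 460:530 nm ratio, loss of signal vs DMSO.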

Another test addresses THRA (gene 7067) (UniProt P10827). The experiment in a line: TOX21_TRA_COA_Antagonist_Followup_ratio: Tox21 Thyroid Hormone Receptor alpha Antagonism through Coactivator Recruitment Follow-Up Assay, Ratio (AID 2283953). The method, boiled down:
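520:495 nm emission ratio (excitation 340 nm) reports fluorescein-SRC-2 peptide recruitment to GST-TRα LBD by TR-FRET with Tb anti-GST antibody. Values were normalized to DMSO (0%) and T3 control wells (100%); loss of signal indicated antagonism.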

The structures appear in SMILES notation. Records with an inconclusive call do not appear. The source made the active and inactive calls. How the source made its calls, unless noted: active means hit-call score of the fitted dose curve at least 0.9, where 1 is the maximum; inconclusive means response in the unintended direction; inactive means score below 0.9.

Chain of PGR (gene 5241) (P06401 whole entry, looked up): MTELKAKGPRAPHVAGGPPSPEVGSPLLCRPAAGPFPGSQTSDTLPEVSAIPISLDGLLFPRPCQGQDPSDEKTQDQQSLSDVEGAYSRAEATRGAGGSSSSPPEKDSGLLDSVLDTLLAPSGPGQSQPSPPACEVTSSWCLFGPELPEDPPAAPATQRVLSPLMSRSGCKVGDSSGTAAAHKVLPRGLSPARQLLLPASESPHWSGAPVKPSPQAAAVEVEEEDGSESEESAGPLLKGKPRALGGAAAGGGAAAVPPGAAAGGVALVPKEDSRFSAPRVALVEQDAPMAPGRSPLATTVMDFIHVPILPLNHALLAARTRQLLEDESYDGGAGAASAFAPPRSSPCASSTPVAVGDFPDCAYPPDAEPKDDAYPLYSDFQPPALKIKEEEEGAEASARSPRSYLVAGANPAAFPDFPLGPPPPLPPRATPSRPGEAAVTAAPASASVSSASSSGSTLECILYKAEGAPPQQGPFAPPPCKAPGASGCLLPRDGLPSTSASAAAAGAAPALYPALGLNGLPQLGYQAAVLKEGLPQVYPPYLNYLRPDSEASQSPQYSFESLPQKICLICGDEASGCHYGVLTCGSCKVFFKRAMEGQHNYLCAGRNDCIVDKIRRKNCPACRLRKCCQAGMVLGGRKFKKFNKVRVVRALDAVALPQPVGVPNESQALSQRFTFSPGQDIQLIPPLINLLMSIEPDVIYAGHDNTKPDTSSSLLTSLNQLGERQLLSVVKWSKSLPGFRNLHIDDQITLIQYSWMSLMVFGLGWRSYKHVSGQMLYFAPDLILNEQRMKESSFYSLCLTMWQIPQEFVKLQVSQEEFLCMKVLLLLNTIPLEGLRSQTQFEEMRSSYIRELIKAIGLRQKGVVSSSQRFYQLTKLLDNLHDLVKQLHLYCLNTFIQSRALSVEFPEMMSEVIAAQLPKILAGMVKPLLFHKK
Chain of Retinoic acid receptor RXR-alpha (Homo sapiens) (P19793 whole entry, looked up): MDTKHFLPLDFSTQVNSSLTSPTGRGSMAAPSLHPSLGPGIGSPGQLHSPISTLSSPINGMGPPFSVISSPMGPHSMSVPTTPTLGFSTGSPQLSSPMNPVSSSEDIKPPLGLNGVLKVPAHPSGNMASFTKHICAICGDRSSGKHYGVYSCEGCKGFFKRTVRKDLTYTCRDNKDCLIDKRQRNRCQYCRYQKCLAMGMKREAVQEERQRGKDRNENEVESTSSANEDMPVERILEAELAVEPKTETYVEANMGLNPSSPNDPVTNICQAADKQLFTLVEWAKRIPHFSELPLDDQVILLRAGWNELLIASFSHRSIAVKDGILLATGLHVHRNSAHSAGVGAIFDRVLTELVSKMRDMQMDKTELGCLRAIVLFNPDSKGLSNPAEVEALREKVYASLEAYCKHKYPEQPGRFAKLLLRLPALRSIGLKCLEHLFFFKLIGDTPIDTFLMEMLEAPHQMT
Chain of THRA (gene 7067) (P10827 whole entry, looked up, the tested form may be a part): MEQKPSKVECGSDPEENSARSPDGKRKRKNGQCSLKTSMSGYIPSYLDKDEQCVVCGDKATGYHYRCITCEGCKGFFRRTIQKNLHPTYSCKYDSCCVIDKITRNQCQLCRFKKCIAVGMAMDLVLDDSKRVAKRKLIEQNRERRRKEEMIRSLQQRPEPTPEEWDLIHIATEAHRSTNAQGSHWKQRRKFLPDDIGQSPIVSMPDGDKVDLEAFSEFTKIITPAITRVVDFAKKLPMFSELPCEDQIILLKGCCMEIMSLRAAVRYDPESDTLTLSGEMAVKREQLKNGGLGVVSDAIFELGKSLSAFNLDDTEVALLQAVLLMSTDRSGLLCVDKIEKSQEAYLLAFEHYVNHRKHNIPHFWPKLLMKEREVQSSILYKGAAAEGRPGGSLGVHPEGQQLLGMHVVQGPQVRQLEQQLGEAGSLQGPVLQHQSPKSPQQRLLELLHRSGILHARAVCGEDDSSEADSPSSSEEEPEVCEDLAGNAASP

In the case of `CC[C@]1(O)CC[C@H]2[C@@H]3CCC4=CCCC[C@@H]4[C@H]3CC[C@@]21C`, the AC50 with PGR (gene 5241) [1] was 0.686 µM (active); with PGR (gene 5241) [3] it was 0.0421 µM (active); in test [6], 14.3 µM (active). Also, the result (in the test with PGR (gene 5241) [2]; in test [4]; in test [5]) was inactive.

As to `CN1C(=O)[C@@H](NC(=O)c2cc3ccccc3[nH]2)N=C(c2ccccc2)c2ccccc21`, the outcome (with THRA (gene 7067); in test [5]; in test [6]) was inactive.
